Reference: PubChem BioAssay AID1159580 (chemical genetic matrix, 2015)
Values joined by “and” are separate entries in the source; they are usually repeats but may differ in a detail not shown here. Identical values can stand only once. Hit rate of the full screen: of about 5,500 compounds, about 2,000 (36%) were called active. Inconclusive results (about 18%) are left out. Rule as the data show it: active = normalized growth mostly below about 0.91 (no sharp cut-off); inconclusive = no clear call, values can overlap the other calls; inactive = mostly above about 0.92. The list shows a part of the results.

Test: chemical genetic growth profiling, strain panel (AID 1159580);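 also: tested at 20 µM; growth read once vehicle control cultures reached saturation at 30 °C; 1 = growth at the plate median or of vehicle wells; lower values mean less growth of the strain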
Settings: S. cerevisiae deletion strains, growth OD

Measured: normalized growth

C/C=C(\C)C(=O)O[C@@H]1c2c(ccc3ccc(=O)oc23)OC(C)(C)[C@@H]1OC(C)=O
inactive: locus YAL013W, strain DEP1, hits give low values 1.01 | locus YAL021C, strain ccr4, hits give low values 1.01 | locus YAL026C, strain drs2, hits give low values 0.989 | locus YAL030W, strain snc1, hits give low values 0.996 | locus YBL061C, strain skt5, hits give low values 0.994 | locus YBR009C, strain hhf1, hits give low values 1.03 | locus YBR021W, strain FUR4, hits give low values 1.03 | locus YBR023C, strain chs3, hits give low values 0.987 | locus YBR171W, strain sec66, hits give low values 0.98 | locus YBR229C, strain ROT2, hits give low values 0.995 | locus YBR231C, strain swc5, hits give low values 1 | locus YBR279W, strain paf1, hits give low values 1.01 | locus YCL011C, strain gbp2, hits give low values 1.01 | locus YCL016C, strain dcc1, hits give low values 0.993 | locus YCL029C, strain bik1, hits give low values 1.03 | locus YCL061C, strain MRC1, hits give low values 0.985 | locus YCL069W, strain vba3, hits give low values 1.01 | locus YCR088W, strain abp1, hits give low values 0.996 | locus YDL005C, strain med2, hits give low values 0.981 | locus YDL035C, strain GPR1, hits give low values 0.995 | locus YDL040C, strain nat1, hits give low values 0.998 | locus YDL074C, strain BRE1, hits give low values 1 | locus YDL101C, strain DUN1, hits give low values 1.01 | locus YDL134C, strain PPH21, hits give low values 0.974 | locus YDL185W, strain tfp1, hits give low values 1.02 | locus YDL192W, strain arf1, hits give low values 0.992 | locus YDR001C, strain nth1, hits give low values 1.01 | locus YDR069C, strain doa4, hits give low values 1 | locus YDR101C, strain arx1, hits give low values 1.03 | locus YDR150W, strain NUM1, hits give low values 0.997 | locus YDR159W, strain sac3, hits give low values 0.989 | locus YDR162C, strain NBP2, hits give low values 0.983 | locus YDR195W, strain ref2 1.06 | locus YDR297W, strain sur2, hits give low values 0.995 | locus YDR318W, strain mcm21, hits give low values 0.974 | locus YDR334W, strain swr1, hits give low values 1 | locus YDR335W, strain msn5, hits give low values 1.02 | locus YDR388W, hits give low values 1 | locus YDR392W, strain spt3, hits give low values 0.762 | locus YDR502C, strain sam2, hits give low values 0.991 | locus YEL003W, strain gim4, hits give low values 1.01 | locus YEL037C, strain rad23, hits give low values 1.01 | locus YEL061C, strain CIN8 (second series), hits give low values 1 | locus YEL061C, strain CIN8, hits give low values 0.991 | locus YER015W, strain faa2, hits give low values 1.01 | locus YER016W, strain bim1, hits give low values 0.993 | locus YER110C, hits give low values 1.01 | locus YER111C, strain swi4, hits give low values 0.994 | locus YER155C, strain BEM2 (second series), hits give low values 1.03 | locus YER155C, strain BEM2, hits give low values 1.01 | locus YER167W, strain BCK2, hits give low values 0.997 | locus YFR010W, strain ubp6, hits give low values 1.02 | locus YGL078C, strain dbp3, hits give low values 1 | locus YGL086W, strain mad1, hits give low values 1.05 | locus YGL167C, strain pmr1, hits give low values 0.984 | locus YGL173C, strain kem1, hits give low values 0.991 | locus YGL227W, strain vid30, hits give low values 0.991 | locus YGL240W, strain doc1, hits give low values 0.985 | locus YGL248W, strain PDE1, hits give low values 0.993 | locus YGL253W, strain hxk2, hits give low values 0.963 | locus YGR078C, strain PAC10, hits give low values 1 | locus YGR135W, strain pre9, hits give low values 0.987 | locus YGR252W, strain gcn5, hits give low values 1 | locus YHR013C, strain ard1, hits give low values 0.971 | locus YHR027C, strain rpn1, hits give low values 1 | locus YHR030C, strain SLT2, hits give low values 0.996 and 0.998 | locus YHR079C, strain IRE1 (second series), hits give low values 0.998 | locus YHR079C, strain IRE1, hits give low values 1.01 | locus YHR094C, strain hxt1, hits give low values 1 | locus YHR129C, strain ARP1, hits give low values 1 | locus YHR142W, strain chs7, hits give low values 0.987 | locus YHR200W, strain rpn10, hits give low values 1.02 | locus YIL066C, strain RNR3, hits give low values 0.992 | locus YIL073C, strain SPO22, hits give low values 0.989 | locus YIL125W, strain kgd1, hits give low values 1.01 | locus YIR030C, strain dcg1, hits give low values 0.994 | locus YJL092W, strain hpr5, hits give low values 0.99 | locus YJL095W, strain BCK1 (second series), hits give low values 0.994 | locus YJL095W, strain BCK1, hits give low values 0.956 and 1.05 | locus YJL115W, strain asf1, hits give low values 0.995 | locus YJL129C, strain trk1, hits give low values 0.953 | locus YJL134W, strain LCB3, hits give low values 0.996 | locus YJL154C, strain vps35, hits give low values 1.01 | locus YJL164C, strain tpk1, hits give low values 1 | locus YJL166W, strain qcr8, hits give low values 0.968 | locus YJL168C, strain set2, hits give low values 1.01 | locus YJL187C, strain SWE1 (second series), hits give low values 1 | locus YJL187C, strain SWE1, hits give low values 0.991 | locus YJR043C, strain POL32, hits give low values 1.02 | locus YJR066W, strain TOR1, hits give low values 0.958 | locus YJR075W, strain HOC1, hits give low values 0.993 | locus YKL009W, strain mrt4, hits give low values 0.997 | locus YKL068W, hits give low values 1.01 | locus YKL085W, strain MDH1 (second series), hits give low values 0.991 | locus YKL085W, strain MDH1, hits give low values 0.991 | locus YKL160W, strain elf1, hits give low values 0.939 | locus YKR001C, strain vps1, hits give low values 1.02 | locus YKR026C, strain gcn3, hits give low values 0.996 | locus YKR091W, strain srl3, hits give low values 0.996 | locus YLL001W, strain dnm1, hits give low values 0.972 | locus YLL026W, hits give low values 0.992 | locus YLL041C, strain sdh2, hits give low values 0.998 | locus YLR027C, strain aat2, hits give low values 0.992 | locus YLR039C, strain RIC1, hits give low values 0.946 | locus YLR058C, strain SHM2, hits give low values 0.995 | locus YLR102C, strain apc9, hits give low values 1.01 | locus YLR113W, strain HOG1, hits give low values 1.01 | locus YLR221C, strain rsa3, hits give low values 0.971 | locus YLR258W, strain gsy2, hits give low values 0.997 | locus YLR262C, strain YPT6, hits give low values 0.913 | locus YLR268W, strain sec22, hits give low values 1.02 | locus YLR320W, strain mms22, hits give low values 0.943 | locus YLR330W, strain CHS5, hits give low values 1.01 | locus YLR342W, strain FKS1 (second series), hits give low values 1.01 | locus YLR342W, strain FKS1, hits give low values 0.998 | locus YLR357W, strain rsc2, hits give low values 1.04 | locus YLR370C, strain arc18, hits give low values 0.996 | locus YLR371W, strain rom2, hits give low values 1.02 | locus YLR384C, strain iki3, hits give low values 0.988 | locus YLR418C, strain cdc73, hits give low values 0.97 | locus YML016C, strain PPZ1, hits give low values 0.995 | locus YML032C, strain rad52, hits give low values 0.99 | locus YML120C, strain ndi1, hits give low values 0.993 | locus YML124C, strain tub3, hits give low values 0.988 | locus YMR058W, strain fet3, hits give low values 1 | locus YMR078C, strain ctf18, hits give low values 1 | locus YMR125W, strain sto1, hits give low values 0.967 | locus YMR129W, hits give low values 0.992 | locus YMR205C, strain PFK2, hits give low values 0.919 | locus YMR223W, strain ubp8, hits give low values 0.979 | locus YMR231W, strain pep5, hits give low values 0.998 | locus YMR307W, strain GAS1, hits give low values 0.929 | locus YNL067W, strain RPL9B, hits give low values 0.997 | locus YNL071W, strain lat1, hits give low values 0.963 | locus YNL153C, strain GIM3, hits give low values 1.02 | locus YNL183C, strain NPR1, hits give low values 0.996 | locus YNL209W, strain ssb2, hits give low values 1 | locus YNL233W, strain BNI4, hits give low values 1.02 | locus YNL248C, strain rpa49, hits give low values 0.956 | locus YNL250W, strain rad50, hits give low values 1.02 | locus YNL271C, strain bni1, hits give low values 1 | locus YNL298W, strain CLA4, hits give low values 1.01 | locus YNL307C, strain MCK1, hits give low values 1 | locus YNL322C, strain KRE1 (second series), hits give low values 0.991 | locus YNR049C, strain mso1, hits give low values 0.992 | locus YNR052C, strain pop2, hits give low values 0.995 | locus YOL006C, strain TOP1, hits give low values 1.04 | locus YOL012C, strain htz1 1.21 | locus YOL147C, strain pex11, hits give low values 0.996 | locus YOR001W, strain rrp6, hits give low values 1.02 | locus YOR061W, strain CKA2, hits give low values 0.99 | locus YOR069W, strain VPS5, hits give low values 0.995 | locus YOR070C, strain gyp1, hits give low values 0.999 | locus YOR080W, strain dia2, hits give low values 1.01 | locus YOR083W, strain WHI5, hits give low values 0.953 | locus YOR106W, strain vam3, hits give low values 0.977 | locus YOR136W, strain idh2, hits give low values 1.03 | locus YOR144C, strain elg1, hits give low values 1.01 | locus YOR184W, strain ser1, hits give low values 0.959 | locus YOR231W, strain MKK1, hits give low values 0.991 | locus YOR265W, strain rbl2, hits give low values 0.991 | locus YOR270C, strain vph1, hits give low values 0.912 | locus YOR290C, strain snf2, hits give low values 0.972 | locus YOR316C, strain cot1, hits give low values 0.999 | locus YPL051W, strain arl3, hits give low values 0.96 | locus YPL055C, strain LGE1, hits give low values 1 | locus YPL078C, strain atp4, hits give low values 0.972 | locus YPL106C, strain sse1, hits give low values 1.04 | locus YPL240C, strain hsp82, hits give low values 1 | locus YPL241C, strain CIN2, hits give low values 0.986 | locus YPL256C, strain CLN2, hits give low values 0.99 | locus YPR119W, strain clb2, hits give low values 0.993 | locus YPR141C, strain kar3, hits give low values 1.01 | locus YPR163C, strain tif3, hits give low values 0.996 | locus YPR167C, strain met16, hits give low values 0.99 | strain wtn01, hits give low values 1.05
active: locus YDR137W, strain rgp1, hits give low values 0.842 | locus YLR262C, strain YPT6 (second series), hits give low values 0.846
